Screens from PubChem BioAssay.
An excerpt weighted towards active compounds, which were near 1.9% of everything screened.
IL2 activator: activators of IL-2. AID 652025. 0.065% of 360,000 active. activation, % (series mostly up to about 46 µM). IL-2 activation reporter assay, cell-based qHTS; stimulated with anti-CD3/CD4/CD28 beads; in transgenic mouse T cells; in the data active means activation above about 50%; inconclusive means mostly about 30% to 49%; further: 0% is about no effect
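Readout: EGFP and DsRed signals by fluorescent plate cytometry. Unstimulated transgenic mouse T cells received compound 60 min before antibody-bead stimulation, then incubated 18 h at 37 degrees C.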
Giardia killer: Giardia lamblia killing. Giardia lamblia trophozoite viability. activity change, % at 7.66 µM, hits read low. 0.15% of 340,000 active; in the data active means activity change below about -80%; inconclusive means between about -30% and that limit;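 further: parasites exposed to compound for two days anaerobically before the ATP read; on the % scale 0 is the no-effect control and ±100 the full control effect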
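Viability, read as ATP luminescence: trophozoites at 100 cells/well, compound added, 48 hrs anaerobic at 37 deg C, then 15-30 min room-temperature development before reading.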
BRCA1 expr act: increases BRCA1 expression. Potency, µM (top dose mostly 46.1 µM), for inactives: at the highest dose activation, hits mostly activators. MCF7-BRCA1-FFLuc reporter, luminescence, 48 h; response scale: scaled: vehicle 0%, 10 µM genistein 100%. 1.1% of 380,000 active; further: potency means the concentration at half of the fitted maximal effect; nearly all actives have a fitted effect of over 80% in size
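Using MCF7 cells harboring a BRCA1 firefly luciferase reporter, plated 2 h before compound pinning, the screen measured luminescence after 48 h incubation. Responses were normalized to DMSO and 10 microM genistein, then fitted for concentration-effect.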
RXFP1 ag: agonists of human relaxin receptor RXFP1; Q9HBX9; HEK293T-RXFP1 cAMP TR-FRET, 30 min; response scale: percent of porcine relaxin response, buffer zero; Potency, µM (top dose mostly 57.5 µM), for the others: at the highest dose activation, usual class: activators; 0.3% of 370,000 active; AID 2676; further: potency means the concentration at half of the fitted maximal effect; on the % scale 0 is the no-effect control and ±100 the full control effect; nearly all actives have a fitted effect of over 60% in size
Target sequence (Q9HBX9 whole entry, looked up): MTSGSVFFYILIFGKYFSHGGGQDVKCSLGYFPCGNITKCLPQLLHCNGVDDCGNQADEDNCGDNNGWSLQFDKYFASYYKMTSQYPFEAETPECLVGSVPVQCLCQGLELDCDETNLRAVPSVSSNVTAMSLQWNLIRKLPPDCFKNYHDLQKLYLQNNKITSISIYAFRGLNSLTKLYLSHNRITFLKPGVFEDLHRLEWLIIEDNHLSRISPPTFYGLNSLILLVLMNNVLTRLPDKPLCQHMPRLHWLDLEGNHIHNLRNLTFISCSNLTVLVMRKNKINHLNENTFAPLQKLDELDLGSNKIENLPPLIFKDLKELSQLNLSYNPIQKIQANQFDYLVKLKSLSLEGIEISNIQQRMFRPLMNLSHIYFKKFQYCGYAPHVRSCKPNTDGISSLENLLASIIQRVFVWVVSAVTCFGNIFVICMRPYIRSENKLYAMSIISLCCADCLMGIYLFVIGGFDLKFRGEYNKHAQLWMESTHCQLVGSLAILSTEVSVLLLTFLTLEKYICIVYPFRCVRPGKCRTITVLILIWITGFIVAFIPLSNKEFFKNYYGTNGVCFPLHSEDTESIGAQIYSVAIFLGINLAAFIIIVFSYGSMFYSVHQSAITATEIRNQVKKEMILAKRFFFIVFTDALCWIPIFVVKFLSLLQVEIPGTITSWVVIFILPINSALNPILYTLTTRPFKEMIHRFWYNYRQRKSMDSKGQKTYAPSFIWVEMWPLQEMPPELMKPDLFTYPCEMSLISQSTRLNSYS
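cAMP rise read by TR-FRET after 30 min, 37C compound exposure (up to 58 uM) in RXFP1-transfected HEK293 cells with Ro 20174 present. EC50 from Hill-equation fits, with 29 nM porcine relaxin as 100% and buffer as basal.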
NPSR antagonist: antagonists of human neuropeptide S receptor cAMP signaling; AID 1461; Potency, µM (top dose mostly 38.3 µM), for inactives: at the top dose activity change, negative = inhibition, usual class: inhibitors; CHO-NPSR cells, cAMP TR-FRET, antagonist mode; 1% of 220,000 active; Q6W5P4; further: potency means the concentration at half of the fitted maximal effect; on the % scale 0 is the no-effect control and ±100 the full control effect; nearly all actives have a fitted effect of over 50% in size
RXFP1 antagonist: antagonists of human relaxin receptor RXFP1; AID 1259400; 0.59% of 350,000 active; HEK293-RXFP1, relaxin-stimulated cAMP HTRF, 30 min; hits give low values; Q9HBX9; activity change, negative = inhibition, % at 57.5 µM;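 active means activity change of -60% or lower, but not beyond a set lower limit; inconclusive means change between -60% and -40%, or beyond the set limit; inactive means change above -40%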; further: on the % scale 0 is the no-effect control and ±100 the full control effect
An asterisk follows results filed as active; ? = inconclusive; nt = no result shown; [ ] = another dose, or the depositor's remark. Unless noted, the call rests on the fitted dose curve; in most records, active means well fitted curve in the direction sought with a large enough effect; inconclusive means small, poorly fitted or top-dose-only effect, or another doubt; inactive means no such curve, though single readings can be large; an effect the other way counts as inactive or inconclusive.

SMILES	IL2 activator	Giardia killer	BRCA1 expr act	RXFP1 ag	NPSR antagonist	RXFP1 antagonist
C[C@@H]1CN(CCCn2c3ccccc3c3ccccc32)C[C@H](C)N1	nt	nt	nt	3%	-11%	-97*
CCC1CCCCN1Cc1nc2c(c(=O)n(C)c(=O)n2C)n1Cc1c(F)cccc1Cl (stereo not given)	nt	-1	4%	nt	nt	nt
O=C1Cc2ccccc2C1=C1C=c2ccccc2=C1	nt	nt	-25%	nt	nt	nt
COc1ccccc1N1CCN(C(=O)c2ccc(Nc3nc4ccccc4n4nnnc34)cc2)CC1	nt	nt	nt	-1%	nt	1
CCCCOC(=O)Nc1ccc(N2CCCCC2)cc1	1	-5	?	0%	-11%[46.1 µM]	-5
CCC(=O)Nc1ccccc1C(=O)OCC(=O)c1ccccc1	0	1	2µM*	-2%	-14%[46.1 µM]	-3
CCOC(=O)C(C(=O)OCC)C1N=C(N)N=C2Oc3ccccc3N21 (stereo not given)	0	10	13µM*	-2%	-13%[46.1 µM]	16
C[n+]1ccnc2ccccc21	nt	nt	-13%	nt	nt	nt
CC(=Nc1ccc(Br)cc1)c1sc2ccccc2c1O	0	-16	4µM*	3%	-11%	-6
C=C1C=C(C)n2ncc(C(=O)Nc3cccc(C(=O)Nc4cccc(C(F)(F)F)c4)c3)c2N1	nt	nt	10%	nt	nt	nt
Cc1ccc(-c2cc(C3C4C=CCC(C)C4C(=O)N3Cc3ccccc3)ccc2F)cc1 (stereo not given)	nt	-6	nt	nt	nt	nt
CCc1ccc(NC(=O)CSC2=Nc3ccccc3C3=NC(CC(=O)NC4CCCCC4)C(=O)N23)cc1 (stereo not given)	nt	nt	nt	1%	nt	-70*
CCCN1CNc2c(c(=O)[nH]c(=S)n2CCc2cccc(Cl)c2)C1	nt	26	0%	nt	nt	nt
COc1cc(C2C(C(=O)c3cc4ccccc4o3)=C(O)C(=O)N2CCN2CCOCC2)ccc1OCCC(C)C (stereo not given)	-1	22	-5%	28µM*	nt	-5
CCc1cc2ccc(OC)cc2nc1SCC(=O)Nc1cc(C)on1	2	-14	-59%	?	10µM*	-4
CSc1ccc(/C=C/C(=O)N2CCCN(C)CC2)cc1	0	-2	8.9µM*	1%	9%	-18
C=C1CCN(C(CC(C)C)C(=O)NN2CCOCC2)S(=O)(=O)c2ccccc21 (stereo not given)	nt	-28	nt	nt	nt	nt
OC(CNC1CCCc2ccccc21)COc1c(Cl)cccc1Cl (stereo not given)	-8	5	-41%	-1%	6%	-63*
Cc1ccc(-c2cn3cccc(C)c3n2)cc1	-2	-13	71%	-3%	-22%	1
O=C(N/N=C/C(Br)=C/c1ccccc1)c1cc(-c2ccco2)[nH]n1	-1	-6	-63%	0%	-32%	-81*
Oc1ccc(O)c(Cc2nc3ccccc3s2)c1	0	3	-51%	-3%	-5%	-77*
COc1ccc(OCc2cc(-c3ccc(Cl)cc3)no2)cc1	0	2	21%	4%	-5%	11
O=C(CSC1=NCCS1)N1CCc2ccccc21	-2	-6	3.2µM*	1%	-5%[46.1 µM]	-9
N#C/C(=C1/CCCCCN1)c1nc2ccccc2[nH]1	2	4	18%	0%	1%[46.1 µM]	2
COc1ccc(CNc2nc(N)nc3nc[nH]c23)cc1	nt	-1	3%	nt	nt	nt
SMILES	IL2 activator	Giardia killer	BRCA1 expr act	RXFP1 ag	NPSR antagonist	RXFP1 antagonist
COc1ccccc1Nc1c2c(nc3ccc(NC(=O)c4cccc(F)c4)cc13)CCCC2	nt	nt	nt	-1%	nt	-75*
Cc1cc(C)n(-c2nc(Nc3ccccc3)nc(-n3nc(C)cc3C)n2)n1	-1	-1	-5%	5%	4%[46.1 µM]	12
Cc1ccc2ccc(Cl)cc2n1	nt	nt	nt	nt	nt	10
CSc1ccc(-c2nnc(NC(=O)c3ccc4c(c3)OCCO4)o2)cc1	nt	nt	nt	3%	nt	11
O=C(NCCc1cccs1)c1ccc(Cl)cc1	-3	-29	?	-2%	2%	0
COc1ccc(C(=O)N2C=Cc3ccccc3C2C#N)cc1 (stereo not given)	-3	nt	1%	nt	nt	0
NC(=O)NS(=O)(=O)c1ccc(Cl)cc1	nt	nt	nt	nt	nt	10
Cc1ccc(O)c(NC(=O)c2ccc3c(c2)C(=O)N(CC(C)C)C3=O)c1	-4	?	7.9µM*	-3%	nt	-8
CC(=O)N(CC(O)CO)c1c(I)c(C(=O)NCCO)c(I)c(C(=O)NCC(O)CO)c1I (stereo not given)	nt	nt	nt	nt	nt	-9
Cc1ccc(NC(=O)/C=C/c2ccc3c(c2)OCO3)nc1	0	-20	1.6µM*	19%	2%[46.1 µM]	21
Cc1cccc2nc(CSc3ccc(Cl)cc3)cn12	-3	1	4.5µM*	0%	-46%	10
CN(Cc1cc(-c2ccccc2)on1)C(=O)c1cc(COc2c(F)cccc2F)on1	-1	-20	11µM*	-2%	9%	6
c1ccc2oc(-c3ccn[nH]3)cc2c1	-2	-9	4.5µM*	-1%	-11%	-5
CCOC(=O)c1c(-c2cccc([N+](=O)[O-])c2)csc1NC(=O)C1CCCCC1	-1	19	-26%	1%	10µM*	-6
O=C(NN1C(=O)c2ccccc2NC1c1ccoc1)c1ccc([N+](=O)[O-])cc1 (stereo not given)	5	-2	17%	4%	2%	2
Cn1ccnc1SCC(=O)c1cc2ccccc2o1	0	-4	45%	1%	3%[7.67 µM]	8
Fc1ccc(-c2csc3ncnc(N4CCN(c5ccccc5)CC4)c23)cc1	0	-15	-52%	-1%	nt	-65*
O=C(Nc1nc(-c2ccc(-c3ccccc3)cc2)cs1)C1=COCCO1	0	-5	-25%	2%	-40%	-13
COc1ccc(OC)c(CNC(=O)Cn2nc(C)c3nn(-c4ccc(Cl)cc4)c(C)c3c2=O)c1	nt	nt	nt	11%	nt	-3
COc1cccc(NC(=O)c2sc3nc4n(c(=O)c3c2C)CCC4)c1	-2	58	10µM*	0%	nt	12
COc1ccc(OC)c(S(=O)(=O)N/N=C\c2ccc3c(c2)OCO3)c1	-2	-23	13µM*	6%	nt	5
O=[N+]([O-])c1cccc(/C=N/N2CCN(Cc3ccccc3)CC2)c1	1	?	13µM*	-1%	11%	-9
O=C(Nc1cccn2ncnc12)c1ccc(Cl)cc1	-2	-4	-19%	0%	-4%[46.1 µM]	-3
CC(C)CN(C)c1ccc(/C=C2\C=Cc3ccccc32)cc1	nt	nt	17%	nt	nt	nt
